# Sampled rows, rich in hits. Any-hit rate of the full collection: about 3.6%.
# Pf apPOL block: Pf-apPOL DNA polymerase inhibition; actives 0.25% (n = 210,000); Recombinant Pf-apPOL, molecular beacon fluorescence, 1.5 h; inhibition, % at 10 µM
# mHTT CaM bind: inhibitors of human mutant huntingtin-calmodulin interaction; AID 1671202; P42858; inhibition, % at 15 µM; actives 3.6% (n = 190,000); AlphaScreen His-mHTT/GST-CaM binding, luminescence;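 further: 0% = both proteins with DMSO and 100% = one protein alone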
# Target sequence (P42858 whole entry, looked up, stated change not applied): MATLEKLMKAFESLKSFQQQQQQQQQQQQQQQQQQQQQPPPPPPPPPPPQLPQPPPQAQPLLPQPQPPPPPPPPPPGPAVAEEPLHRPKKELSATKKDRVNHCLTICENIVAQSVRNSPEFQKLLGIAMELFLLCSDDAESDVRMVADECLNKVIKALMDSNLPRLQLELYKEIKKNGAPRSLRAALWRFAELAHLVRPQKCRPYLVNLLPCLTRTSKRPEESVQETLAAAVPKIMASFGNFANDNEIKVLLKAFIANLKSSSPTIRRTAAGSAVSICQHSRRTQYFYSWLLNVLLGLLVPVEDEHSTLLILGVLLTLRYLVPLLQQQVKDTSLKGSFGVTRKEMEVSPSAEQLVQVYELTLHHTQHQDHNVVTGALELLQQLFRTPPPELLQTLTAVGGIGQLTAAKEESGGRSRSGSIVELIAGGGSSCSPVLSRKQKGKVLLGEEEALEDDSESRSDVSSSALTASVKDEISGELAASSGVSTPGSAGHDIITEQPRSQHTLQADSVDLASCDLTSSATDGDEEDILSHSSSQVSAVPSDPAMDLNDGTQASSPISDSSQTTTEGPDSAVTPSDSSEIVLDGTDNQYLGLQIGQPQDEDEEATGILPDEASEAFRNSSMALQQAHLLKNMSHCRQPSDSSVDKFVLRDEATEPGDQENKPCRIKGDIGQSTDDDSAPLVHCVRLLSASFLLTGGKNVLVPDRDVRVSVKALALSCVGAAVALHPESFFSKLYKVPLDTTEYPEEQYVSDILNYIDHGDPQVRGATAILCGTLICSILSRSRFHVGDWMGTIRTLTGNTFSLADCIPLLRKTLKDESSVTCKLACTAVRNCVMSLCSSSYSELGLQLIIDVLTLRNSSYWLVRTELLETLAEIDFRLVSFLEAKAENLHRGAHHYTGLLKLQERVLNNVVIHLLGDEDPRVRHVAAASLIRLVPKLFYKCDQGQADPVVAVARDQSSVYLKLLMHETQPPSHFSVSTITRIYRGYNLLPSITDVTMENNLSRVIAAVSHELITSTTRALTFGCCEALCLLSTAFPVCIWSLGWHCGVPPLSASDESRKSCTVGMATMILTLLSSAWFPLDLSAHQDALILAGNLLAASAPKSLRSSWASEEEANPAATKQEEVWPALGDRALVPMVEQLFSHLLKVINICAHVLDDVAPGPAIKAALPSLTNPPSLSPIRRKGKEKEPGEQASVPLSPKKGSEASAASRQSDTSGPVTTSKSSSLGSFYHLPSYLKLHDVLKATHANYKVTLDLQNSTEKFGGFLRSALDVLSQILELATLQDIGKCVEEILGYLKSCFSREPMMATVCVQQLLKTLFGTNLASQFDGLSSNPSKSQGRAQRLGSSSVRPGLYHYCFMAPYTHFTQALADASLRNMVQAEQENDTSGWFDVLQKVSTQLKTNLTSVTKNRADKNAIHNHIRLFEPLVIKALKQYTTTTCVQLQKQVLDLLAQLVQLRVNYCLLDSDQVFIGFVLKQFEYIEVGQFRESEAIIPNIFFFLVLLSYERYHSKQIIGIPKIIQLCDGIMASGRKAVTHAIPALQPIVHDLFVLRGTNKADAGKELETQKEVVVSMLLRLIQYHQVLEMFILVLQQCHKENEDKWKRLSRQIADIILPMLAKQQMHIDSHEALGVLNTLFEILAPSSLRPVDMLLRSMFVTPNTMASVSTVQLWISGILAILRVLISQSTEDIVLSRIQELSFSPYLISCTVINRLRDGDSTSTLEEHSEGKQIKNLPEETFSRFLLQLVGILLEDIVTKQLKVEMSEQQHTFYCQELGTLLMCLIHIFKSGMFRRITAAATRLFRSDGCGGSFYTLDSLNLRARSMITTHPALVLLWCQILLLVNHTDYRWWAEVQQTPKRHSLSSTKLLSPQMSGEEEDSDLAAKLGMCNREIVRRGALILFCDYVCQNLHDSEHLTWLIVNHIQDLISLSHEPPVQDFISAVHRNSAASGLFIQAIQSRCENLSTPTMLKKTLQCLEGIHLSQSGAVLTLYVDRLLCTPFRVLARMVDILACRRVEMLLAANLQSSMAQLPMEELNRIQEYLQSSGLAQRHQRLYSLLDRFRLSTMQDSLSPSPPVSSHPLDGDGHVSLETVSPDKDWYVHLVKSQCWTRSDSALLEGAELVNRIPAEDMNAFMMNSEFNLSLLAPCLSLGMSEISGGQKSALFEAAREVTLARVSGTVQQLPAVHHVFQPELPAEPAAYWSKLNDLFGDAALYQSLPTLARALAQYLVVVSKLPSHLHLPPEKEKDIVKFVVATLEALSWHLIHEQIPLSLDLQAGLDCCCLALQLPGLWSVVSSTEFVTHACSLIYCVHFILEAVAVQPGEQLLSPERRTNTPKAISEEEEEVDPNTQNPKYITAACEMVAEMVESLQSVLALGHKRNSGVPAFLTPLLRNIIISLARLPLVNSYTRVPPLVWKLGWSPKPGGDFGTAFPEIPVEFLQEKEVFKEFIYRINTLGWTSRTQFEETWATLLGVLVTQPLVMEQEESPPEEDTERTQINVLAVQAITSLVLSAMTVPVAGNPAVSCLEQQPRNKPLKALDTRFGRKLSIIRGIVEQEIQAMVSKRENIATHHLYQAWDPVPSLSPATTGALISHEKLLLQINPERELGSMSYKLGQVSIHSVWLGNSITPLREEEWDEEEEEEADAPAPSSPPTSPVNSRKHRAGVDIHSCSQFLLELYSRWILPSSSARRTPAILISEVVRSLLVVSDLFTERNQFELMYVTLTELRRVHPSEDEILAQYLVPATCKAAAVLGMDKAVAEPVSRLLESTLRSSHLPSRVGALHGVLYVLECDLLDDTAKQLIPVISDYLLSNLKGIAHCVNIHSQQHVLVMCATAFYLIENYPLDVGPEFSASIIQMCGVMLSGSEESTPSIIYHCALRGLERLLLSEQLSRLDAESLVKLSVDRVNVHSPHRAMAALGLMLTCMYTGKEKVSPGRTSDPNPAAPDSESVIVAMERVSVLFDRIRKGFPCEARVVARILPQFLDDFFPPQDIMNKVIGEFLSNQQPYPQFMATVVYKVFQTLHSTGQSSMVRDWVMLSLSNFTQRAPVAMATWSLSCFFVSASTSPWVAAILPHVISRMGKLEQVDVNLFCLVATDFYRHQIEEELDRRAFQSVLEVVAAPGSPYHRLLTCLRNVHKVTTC
# Active calls of the source: *; nt = no result given; + = active, no number. No stated cut-off is given here; in the data, active means inhibition above about 50%; inactive means the rest.
SMILES,Pf apPOL block,mHTT CaM bind
O=C1NC(=O)N(c2ccccc2F)C(=O)/C1=C/c1cn(CC(=O)N2CCCCC2)c2ccccc12,-2,59*
Cc1ccc(C)c(NC(=O)Cc2nc(-c3ccccc3)n[nH]2)c1,-3,-10
COc1ccc(C2N(c3ccc(OC)c(Cl)c3)C(=O)C3CCCN32)cc1 (configuration not stated),-4,-3
Cc1cccc(Nc2nccc(C3CCCN(C(=O)c4ccc(C#N)cc4)C3)n2)c1 (configuration not stated),-5,14
CC(C)(C)n1nc2c(c1NC(=O)COc1ccc(Cl)cc1)CSC2,6,57*
CC(NCC(O)Cn1c2ccccc2c2ccccc21)C(=O)O (configuration not stated),-6,4
Cc1cccc(C(=O)Nc2c3c(nn2C(C)(C)C)CS(=O)(=O)C3)c1,-1,1
CC(CNC(=O)c1c(F)c(F)c(F)c(F)c1F)NC(=O)c1c(F)c(F)c(F)c(F)c1F (configuration not stated),-1,-4
COc1ccc(S(=O)(=O)n2cc([N+](=O)[O-])cn2)cc1OC,-8,100*
Cc1nn(-c2ccccc2)c(Cl)c1C(=O)NCCO,0,-6
O=C(c1cc2ccccc2[nH]1)N1CCC2(C1)NC(=O)N(Cc1ccc(Cl)cc1)C2=O (configuration not stated),1,9
O=C(Cc1nc(-c2ccccn2)n[nH]1)Nc1cc(F)ccc1F,-9,95*
O=C(CCCn1cccc1)NCc1c(F)cccc1F,-1,-23
O=S(=O)(c1ccccc1)c1nc(C(c2ccccc2)c2ccccc2)oc1N1CCOCC1,2,26
CCCCC(=O)N1CCN(c2nc(C(C)C)c3c(c2C#N)CC(C)(C)OC3)CC1,-5,-2
COc1cccc(CC(=O)NNC(=O)NC(=O)c2ccccc2Cl)c1,54*,nt
Brc1ccc(-c2csc(Nc3ccc4c(c3)OCO4)n2)cc1,-4,61*
COc1ccc(Nc2ncc3c(n2)CCN(Cc2ccccc2OC)C3)c(OC)c1,-3,45
CCN1C(=O)c2cccc3c(NC(=O)c4ccccc4[N+](=O)[O-])ccc1c23,1,2
O=[N+]([O-])c1cc(C=Nc2cc(Cl)ccc2O)ccc1Cl,-1,64*
COc1ccc(N=c2scc(-c3ccc(OC)cc3F)n2CCO)cc1,-6,27
CCN1c2ccc(C)cc2C(=O)NC12CCN(C(=O)c1ccc3c(c1)OCO3)CC2,1,-1
O=C1NC(/C=C/c2ccccc2)Nc2sc3c(c21)CCCC3 (configuration not stated),-5,66*
CC1=C(C(=O)Nc2ccccc2C(F)(F)F)C(c2ccccn2)C2=C(CCCC2=O)N1 (configuration not stated),0,-2
COC(=O)c1n[nH]nc1[N+](=O)[O-],nt,-1
SMILES,Pf apPOL block,mHTT CaM bind
Cc1onc(-c2ccccc2Cl)c1C(=O)Nc1ccc(Cl)c(Cl)c1,-7,80*
COc1ccccc1C1N(c2cc(Cl)ccc2OC)C(=O)C2CCCN21 (configuration not stated),-2,1
COc1ccc(Cc2cnc(NC(=O)c3ccc(N4CCOCC4)c([N+](=O)[O-])c3)s2)cc1,-3,5
O=S(=O)(c1ccc2[nH]c3c(c2c1)CCCC3)N1CCCc2ccccc21,2,77*
Cc1nc(-c2ccncc2)nc2c1CCC(=O)N2Cc1cccs1,-3,6
CCCc1cc(=O)n2[nH]c(Cc3ccccc3)c(-c3ccccc3OC)c2n1,2,0
Cn1nc(-c2nc(-c3ccccc3)no2)c2c1CCN(C(=O)c1c(F)cccc1Cl)C2,-5,11
Cc1cccc(C)c1Nc1c(-c2ccccn2)nc2ncccn12,1,100*
Cc1ccc(CNC(=O)C2(C)CCCN(C(=O)NCc3ccccc3)C2)cc1 (configuration not stated),2,-6
C=CCn1c(=N)c(C(=O)NC(C)c2ccccc2)cc2c(=O)n3cc(C)ccc3nc21 (configuration not stated),-9,-1
CCCn1c(C(=O)N2CCN(C(C)=O)CC2)cc2sc(Br)cc21,-2,54*
Cc1cc(C(=O)NCc2ccc(F)cc2)nc2cc(-c3cccs3)nn12,-4,-24
CC(=O)c1cccc(NC(=O)C2c3ccccc3Oc3ccccc32)c1,3,0
Cc1cccc(Cl)c1S(=O)(=O)Nc1ccc2c(c1)CCC(=O)N2C,-6,-5
CCCS(=O)(=O)c1cscc1NC(=O)CSCCS(=O)(=O)c1ccc(Cl)cc1,10,nt
COc1cccc(C=C2Oc3c(ccc4c3CN(Cc3ccco3)CO4)C2=O)c1,-32,20
COc1cc(C(C[N+](=O)[O-])c2c(-c3ccccc3)[nH]c3ccccc23)cc(OC)c1OC (configuration not stated),-1,58*
O=C(NCC(F)(F)F)c1csc(Nc2ccccn2)n1,-9,5
CC1=NOC(=O)/C1=C/c1ccc(OCc2cccc(F)c2)c(Br)c1,-2,31
Cc1ccc(S(=O)(=O)n2ccn(CC(=O)Nc3cccc(F)c3)c2=O)cc1,-7,14
COc1ccc(-c2cc(C(=O)N3CCC(Cc4ccccc4)CC3)no2)cc1,-8,-7
N/C(=N\OS(=O)(=O)c1ccc(Cl)cc1)c1ccccn1,4,+
O=C(Cc1ccccc1)N1N=C(c2ccccc2)CC1c1ccccc1 (configuration not stated),-6,-6
CCC(CC)C(=O)N1CCc2c(c(C(=O)NCc3ccc(F)cc3)nn2C)C1,-8,58*
Cn1nc(C(=O)NCc2ccc(F)cc2)c2c1CCN(C(=O)COc1ccc(F)cc1)C2,-9,81*
SMILES,Pf apPOL block,mHTT CaM bind
O=S(=O)(CCc1noc(C2CCCC2)n1)c1ccccc1,-2,-11
O=C(NC1CC1)C1CCN(C(=O)Nc2cccs2)CC1,-4,15
Cc1ccnc(N2CCCC(C(=O)N3CC=C(c4ccccc4)CC3)C2)n1 (configuration not stated),-5,68*
CCC(=O)N1CCc2cn(CC(C)C)c3cccc(c23)C1,-5,54*
COc1ccc(C(=O)Nc2c3c(nn2-c2ccc(C)cc2C)CSC3)cc1,-74,8
O=C1CCC[C@@H]2C[C@@]3(C[C@@H]4CCN1[C@H]24)Nc1cc(Cl)c(Cl)cc1NC3=NCc1ccccc1,-5,98*
Cn1c(C2CCN(C(=O)Nc3ccc(F)c(Cl)c3)CC2)cc(=O)n2nccc12,-2,-4
O=C(NCCc1ccccn1)C1CCCN(c2nnc3c(Cl)cccn23)C1 (configuration not stated),1,1
CCCc1nc(-c2c(C)cc(C)nc2NC(=O)C2CCCC2)no1,-2,1
O=[N+]([O-])c1cc([N+](=O)[O-])c2cccnc2c1Nc1ccccc1,-3,13
S=C(Nc1ccc(OCc2ccccc2)cc1)Nc1ccc2[nH]ccc2c1,-1,nt
CC(C)CC(=O)Nc1ccc(N2CCN(C(=O)c3cccc(Cl)c3)CC2)nc1,-8,1
COc1ccc(/C=C(\C#N)c2nn(CCO)c(N)c2C#N)c(OC)c1,-1,-1
CCOc1ccccc1NC(=O)c1cc(S(=O)(=O)NCCc2ccc(Cl)cc2)ccc1F,31,56*
